Values joined by “and” are separate entries in the source; they are usually repeats but may differ in a detail not shown here. Identical values can stand only once. Records with an inconclusive call do not appear. Active and inactive are the calls of the source. Rule for the calls: active = hit-call score of the fitted dose curve at least 0.9, where 1 is the maximum; inconclusive = response in the unintended direction; inactive = score below 0.9.
Tests used:
[1] = TOX21_p53_BLA_p2_viability: Viability Assessment in the Tox21 HCT-116 p53 Agonism Beta-lactamase Assay, Phase 2 (AID 2283591);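 note: compound exposure lasted 16 h at 37 °C; actives lower the ATP signal meaning cytotoxicity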
In short: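 HCT-116 p53-bla cells (4000/well) rested 5 h at 37C, then received compounds in DMSO (217-fold dilution) for 16 h at 37C, 5% CO2. After the CCF4 read, CellTiter-Glo was added; ATP luminescence was read after 30 min at room temperature.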

[2] = target: Cellular tumor antigen p53 (Homo sapiens) (UniProt P04637); experiment: TOX21_p53_BLA_p2_ratio: Tox21 HCT-116 p53 Agonism Beta-lactamase Assay, Ratio, Phase 2 (AID 2283592)
Chain of Cellular tumor antigen p53 (Homo sapiens) (P04637 whole entry, looked up): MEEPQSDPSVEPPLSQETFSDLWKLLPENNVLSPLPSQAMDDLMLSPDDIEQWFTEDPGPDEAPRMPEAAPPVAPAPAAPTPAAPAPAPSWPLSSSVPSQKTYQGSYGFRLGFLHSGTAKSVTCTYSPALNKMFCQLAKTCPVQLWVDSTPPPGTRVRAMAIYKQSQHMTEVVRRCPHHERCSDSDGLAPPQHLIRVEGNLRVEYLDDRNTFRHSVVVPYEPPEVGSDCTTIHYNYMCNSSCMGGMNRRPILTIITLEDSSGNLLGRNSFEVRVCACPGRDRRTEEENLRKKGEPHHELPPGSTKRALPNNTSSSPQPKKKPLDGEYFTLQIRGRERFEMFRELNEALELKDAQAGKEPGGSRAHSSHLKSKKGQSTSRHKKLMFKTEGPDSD
In short: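 Gain-of-signal p53 agonism was scored from the beta-lactamase FRET ratio (460/530 nm, 405 nm excitation) in HCT116 cells treated 16 h at 37C, 5% CO2, with DMSO serving as negative control and baseline.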

[3] = TOX21_p53_BLA_p3_viability: Viability Assessment in the Tox21 HCT-116 p53 Agonism Beta-lactamase Assay, Phase 3 (AID 2283593);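 note: cells exposed to compound for 16 h before reading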
In short: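 HCT-116 cells (4000/well) rested 5 h at 37C, then got DMSO compounds by pin tool (217-fold dilution) for 16 h at 37C, 5% CO2. After the bla read, CellTiter-Glo was added and luminescence read at 30 min, room temperature.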

[4] = target: Cellular tumor antigen p53 (Homo sapiens) (UniProt P04637); experiment: TOX21_p53_BLA_p3_ratio: Tox21 HCT-116 p53 Agonism Beta-lactamase Assay, Ratio, Phase 3 (AID 2283596)
In short: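 HCT116 p53-bla cells (4000/well) given compound in DMSO (217-fold dilution) after 5 h, incubated 16 h at 37C. CCF4-AM substrate 2 h at room temperature; 460/530 nm emission ratio, gain fitted against DMSO.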

[5] = TOX21_p53_BLA_p4_viability: Viability Assessment in the Tox21 HCT-116 p53 Agonism Beta-lactamase Assay, Phase 4 (AID 2283597);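 note: hits lower the luminescence signal meaning cytotoxicity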
In short: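 Following a 16 h exposure at 37C, the treated HCT116 wells were first read for the FRET ratio. They were then lysed with CellTiter-Glo, and ATP luminescence was recorded after 30 min at room temperature.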

[6] = target: Cellular tumor antigen p53 (Homo sapiens) (UniProt P04637); experiment: TOX21_p53_BLA_p5_ratio: Tox21 HCT-116 p53 Agonism Beta-lactamase Assay, Ratio, Phase 5 (AID 2283599)
In short: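 HCT-116 cells carrying a p53-inducible beta-lactamase reporter were seeded at 4000 cells/well and dosed after 5 h with compound in DMSO (217-fold dilution). After 16 h at 37C, CCF4-AM substrate was added for 2 h, and the 460/530 nm emission ratio was scored as gain-of-signal versus DMSO.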

[7] = TOX21_p53_BLA_p5_viability: Viability Assessment in the Tox21 HCT-116 p53 Agonism Beta-lactamase Assay, Phase 5 (AID 2283600)
In short: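 After the 460/530 nm beta-lactamase measurement, the wells received an ATP-detection luciferase reagent; signal was read 30 min later at RT. Compound treatment lasted 16 h on cells pre-incubated 5 h post-seeding.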

[8] = target: Cellular tumor antigen p53 (Homo sapiens) (UniProt P04637); experiment: TOX21_p53_BLA_p4_ratio: Tox21 HCT-116 p53 Agonism Beta-lactamase Assay, Ratio, Phase 4 (AID 2283601)
In short: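 HCT116 cells carrying an inducible beta-lactamase reporter were plated at 4000 cells/well, rested 5 h, then exposed to compounds in DMSO (217-fold dilution) for 16 h at 37C. CCF4-AM substrate was loaded 2 h at room temperature; 460/530 nm emission ratio scored gain-of-signal versus DMSO.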

Measured: AC50

CCCCCCCC[P+](CCCCCCCC)(CCCCCCCC)CCCCCCCC
active: [1] 15.8 µM | [2] 29.2 µM | [3] 13.3 µM | [4] 13.4 µM | [5] 21.6 µM | [6] 13.2 µM | [7] 13.6 µM | [8] 31.7 µM

CON=C(C(=O)N[C@@H]1C(=O)N2C(C(=O)O)=C(COC(N)=O)CS[C@H]12)c1ccco1
inactive: all assays above

CSc1ccc(/C=C2/C(C)=C(CC(=O)O)c3cc(F)ccc32)cc1
active: [1] 22.4 µM | [3] 41.1 µM | [5] 23.1 µM | [6] 19.7 µM | [7] 36.4 µM
inactive: [2] | [4] | [8]

NC(=S)N=Nc1ccc(NN=C(N)N)cc1
inactive: all assays above

SC1CCCCC1
inactive: all assays above

COc1cc(-c2ccc(-[n+]3nc(-c4ccccc4)nn3-c3ccc([N+](=O)[O-])cc3)c(OC)c2)ccc1-[n+]1nc(-c2ccccc2)nn1-c1ccc([N+](=O)[O-])cc1
active: [1] 13 µM | [2] 19.1 µM | [3] 21.3 µM | [4] 36.5 µM | [5] 11.4 µM | [6] 21.7 µM | [7] 17.6 µM | [8] 18 µM

Nc1nc(F)nc2c1ncn2[C@@H]1O[C@H](CO)[C@@H](O)[C@@H]1O
active: [2] 21.1 µM and 20 µM | [4] 13.2 µM and 20.6 µM | [6] 22.5 µM and 25.2 µM | [8] 22.5 µM and 24 µM
inactive: [1] | [3] | [5] | [7]

C[C@@H](NCCCc1cccc(C(F)(F)F)c1)c1cccc2ccccc12
inactive: [6] | [7]
active: [1] 21.4 µM | [2] 39 µM | [3] 30 µM | [4] 40.2 µM | [5] 15.2 µM | [8] 25.1 µM

CC(C)c1nc(N(C)S(C)(=O)=O)nc(-c2ccc(F)cc2)c1/C=C/C(O)CC(O)CC(=O)O (stereo not given)
inactive: all assays above

CCCCOc1ccc(C(=O)CCN2CCCCC2)cc1
active: [5] 6.37 µM
inactive: all other assays above

O=[N+]([O-])c1c(Cl)cccc1-c1c[nH]cc1Cl
active: [3] 37.2 µM | [4] 23.6 µM | [5] 36.3 µM
inactive: all other assays above

COc1cc([C@@H]2c3cc4c(cc3C(O[C@@H]3O[C@@H]5COC(c6cccs6)O[C@H]5[C@H](O)[C@H]3O)C3COC(=O)[C@@H]32)OCO4)cc(OC)c1O (stereo not given in full)
active: [2] 0.717 µM | [4] 0.939 µM | [6] 0.886 µM | [8] 0.841 µM
inactive: [1] | [3] | [5] | [7]

Clc1ccc(COC(Cn2ccnc2)c2ccc(Cl)cc2Cl)c(Cl)c1 (stereo not given)
active: [2] 17.3 µM
inactive: all other assays above

CN=C(N)NCCC[C@H](N)C(=O)O
inactive: all assays above

Oc1ccc(Cl)cc1Sc1cc(Cl)ccc1O
active: [1] 31.3 µM and 23 µM | [2] 31.8 µM and 8.26 µM | [3] 46 µM and 23 µM | [4] 46 µM and 21.2 µM | [5] 53.9 µM and 15.2 µM | [6] 72.3 µM and 32.1 µM | [7] 70.2 µM and 23 µM | [8] 65 µM and 28.6 µM

CC(C)(O)c1ccccc1CC[C@@H](SCC1(CC(=O)O)CC1)c1cccc(/C=C/c2ccc3ccc(Cl)cc3n2)c1
active: [1] 18.2 µM | [3] 19.4 µM | [4] 33.8 µM | [5] 15.1 µM | [6] 17.6 µM | [7] 14.5 µM | [8] 18.8 µM
inactive: [2]

NCCS
inactive: all assays above

C=CC(=O)O
inactive: all assays above

CCN(CC)c1ccc(C(=C2C=CC(=[N+](CC)CC)C=C2)c2ccccc2)cc1
active: [1] 1.81 µM | [2] 4.15 µM | [3] 2.75 µM | [4] 6.97 µM | [5] 1.94 µM | [6] 9.22 µM | [7] 2.93 µM | [8] 11.1 µM

O=S(=O)(O)Oc1ccc(C(c2ccc(OS(=O)(=O)O)cc2)c2ccccn2)cc1
inactive: all assays above

Reference: PubChem BioAssay (EPA / NIEHS)
